About 760 (0.19%) of roughly 390,000 compounds were called active. About 3% were inconclusive and are not listed. Many of the other results were omitted from the sample, so actives are more common in it than they were. Unmarked numbers belong to inactive results. Calls follow the shape of the dose curve; as a rule, active = well fitted inhibition curve with a large enough effect; inconclusive = small, poorly fitted or top-dose-only effect; inactive = flat fitted curve, though single readings scatter.
Assay: qHTS for Inhibitors of Vif-A3F Interactions: qHTS; also: nearly all actives have a fitted effect of over 65% in size; as to activity, negative = active: % of control where 0% means no effect
Conditions: HeLa A3F-eYFP + Vif (tagged APOBEC3F with the HIV-1 protein that degrades it), YFP fluorescence increase; series mostly up to 46.1 µM; activity, negative = active: at the top concentration
Excerpt: The recent discovery and characterization of host restriction factors, which provide a potent defense to invading retroviruses, has provided new targets for antiviral drug development. APOBEC3G (A3G) and APOBEC3F (A3F) are potent cytidine deaminases that block HIV-1 replication; HIV-1 expresses the Vif protein, which counteracts A3G and A3F by binding to them and inducing their proteasomal degradation. The Vif-A3G and Vif-A3F interactions provide two potential targets for development of small molecules which can interfere with the ability of Vif to degrade A3G or A3F. […] To identify inhibitors that can interfere with Vif mediated degradation of A3G and A3F, we have developed Hela cell lines that stably express A3G or A3F tagged with eYFP at the C-terminal end (A3G-eYFP or A3F-eYFP, respectively) and Vif. In the absence of an inhibitor, Vif induces degradation of A3G-eYFP and A3F-eYFP, and the cells are not fluorescent. In the presence of an inhibitor, it is expected that Vif will be unable to degrade A3G-eYFP and/or A3F-eYFP, resulting in an increase in yellow fluorescence. In this assays Vif A3F was screened against the Molecular Library Small Molecule Repository (MLSMR). NIH Chemical Genomics Center [NCGC] NIH Molecular Libraries Probe Centers Network [MLPCN] MLPCN Grant: MH093245 Assay Submitter (PI): Vinay Pathak, National Cancer Institute
5 uL of 700 cells/well of A3F-YFP cells are dispensed into black, clear bottom plates. The plates are incubated overnight at 37 deg C. 23 nL of compounds are added by pintool. The plates are incubated overnight at 37 deg C and then read on the TTP Acumen (Ex 488/ Em 500-530).
With `CC(C)c1ccc(C2CC(=O)N3CN(C4CCCCC4)CSC3=C2C#N)cc1` (stereo not given) the “activity, negative = active” value was 1.95%. In the case of `CC1CCC(N2CC(=O)N(CCC3=CCCCC3)C(c3ccc(F)cc3)C2=O)CC1` (stereo not given), the “activity, negative = active” value is reported as 9.13%. In the case of `COc1ccccc1Nc1nc(N)nc(N)c1S(=O)(=O)c1ccccc1`, the “activity, negative = active” value is reported as 6.16%. For `CCN(Cc1ccccc1)C(=O)c1cn(-c2cccc(OC)c2)c(=O)c2ccccc12`, the “activity, negative = active” value was 5.04%. For `CCCN(CCC)CCCNC(=O)Cn1ncc2c3ccccc3n(Cc3ccccc3)c2c1=O`, the “activity, negative = active” value was -14.4%. For `COc1cc(NC(=O)c2cc3ccc4cccnc4c3[nH]2)cc(OC)c1OC`, the “activity, negative = active” value was -2.39%. For `Cc1cc(NC(=O)CN2C(=O)NC(CCc3ccccc3)C2=O)no1` (stereo not given), the “activity, negative = active” value was -0.801%. With `COc1ccc(Cl)cc1NC(=O)c1sc2nc3c(cc2c1N)CN(C)CC3` the “activity, negative = active” value was -23.7%. For `C=CCNC(=S)N/N=C/c1ccc(C)s1`, the “activity, negative = active” value was -16.6%. For `Fc1ccc(-n2ncc3c(Nc4ccc(Oc5ccccc5)cc4)ncnc32)cc1`, the “activity, negative = active” value was -29%. With `CCN(CCCNC(=O)c1cc2cc3cc(OC)ccc3nc2s1)c1ccccc1` the “activity, negative = active” value was 0.248%. For `Cc1nn(CC(=O)N2CCN(c3cccc(C(F)(F)F)c3)CC2)c(=O)c2cc3sccc3n12`, the “activity, negative = active” value was 5.84%. In the case of `COc1ccc(NC(=O)c2cnc(Nc3ccc(C)c(Cl)c3)c3ccccc23)cc1OC`, the “activity, negative = active” value is reported as 1.11%. With `CCOC(=O)CCCNC(=O)CN1C(=O)NC(CCc2ccccc2)C1=O` (stereo not given) the “activity, negative = active” value was -1.81%. With `COc1ccc(C)cc1N(CC(=O)N1CCC(C)CC1)S(=O)(=O)c1ccc(C)cc1` the “activity, negative = active” value was -3.25%. With `Cc1ccc(N=Cc2c(O)n(-c3nccs3)c(=O)c3ccccc23)c(C)c1` the Potency was 25.1 µM (active). In the case of `CCCS(=O)(=O)c1ncc(Cl)c(C(=O)Nc2scc(-c3ccccc3)c2C(=O)OCC)n1`, the “activity, negative = active” value is reported as 1.36%. For `CCCOC(=O)c1c(NC(=O)c2cc3nc(-c4ccc(OC)cc4)cc(C(F)(F)F)n3n2)sc2c1CCCC2`, the “activity, negative = active” value was 1.95%. With `COc1ccc(NC(=O)Cn2cc(C(=O)c3ccncc3)c(=O)c3cc(C)ccc32)cc1Cl` the “activity, negative = active” value was 0.229%. In the case of `CCOc1ccc(S(=O)(=O)Nc2ccc3oc4c(c3c2)CC(C)CC4)cc1` (stereo not given), the “activity, negative = active” value is reported as -1.64%. With `COc1ccc(-c2nn3c(-c4ccc(OC)cc4)nnc3c3ccccc23)cc1` the “activity, negative = active” value was 3.72%. For `COc1cccc(CNC(=O)c2cc(=O)[nH]c3ccc(S(=O)(=O)N4CCCCC4)cc23)c1`, the “activity, negative = active” value was 1.76%. For `CSc1ccc(NC(=O)Cn2nnnc2-c2ccccc2F)cc1`, the “activity, negative = active” value was 0.093%. For `Cc1nc2c(-c3ccccc3)c(C)nn2c(C)c1CCC(=O)NCCc1ccccc1`, the “activity, negative = active” value was -7.66%. For `CCOc1ccc2oc(=O)cc(CN3CCN(C(=O)c4ccc(F)cc4)CC3)c2c1`, the “activity, negative = active” value was 8.67%. With `COc1ccccc1NC(=O)c1oc2ccccc2c1NC(=O)C(C)C` the “activity, negative = active” value was -14.6%. In the case of `CCOC(=O)c1c(C)oc2nc(C)nc(N3CCN(c4ccc(OC)cc4)CC3)c12`, the “activity, negative = active” value is reported as 0.623%. With `COc1ccc(C(=O)Nc2ccc(-n3nncc3-c3ccccc3)cc2)cc1OC` the “activity, negative = active” value was -3.35%. For `NNC(=O)c1oc2nc(-c3ccccc3)cc(-c3ccco3)c2c1N`, the Potency was 11.2 µM (active). For `Cc1ccc(NC(=O)c2oc3ccc(S(=O)(=O)N4CCCCC4)cc3c2C)cc1Cl`, the “activity, negative = active” value was 0.769%. For `CCNC(=O)c1cc2n(n1)CCCN(Cc1ccc(C)cc1)C2=O`, the “activity, negative = active” value was -0.301%. For `CCN1CCN(CCCNC(=O)c2cnn(-c3ccc(C)cc3C)c2C2CCN(C(=O)OC(C)(C)C)CC2)CC1`, the “activity, negative = active” value was 1.14%. With `Cc1ccc(OCCSc2nc3ccc(NC(=O)COc4ccc(C)cc4)cc3s2)cc1` the “activity, negative = active” value was -0.244%. With `O=C(Cc1nc2ccccc2[nH]c1=O)c1ccc(Cl)cc1` the Potency was 12.6 µM (active). With `C[C@@H](Nc1nc(-c2ccccc2)nc2c1oc1ccccc12)C(=O)O` the “activity, negative = active” value was -10.7%. For `CCOc1ccccc1NC(=O)Cn1nnc(C(=O)Nc2ccc(C)c(C)c2)c1N`, the “activity, negative = active” value was -8.19%. With `Cc1cc(=O)n(CC(=O)Nc2cccc([N+](=O)[O-])c2)c(-n2nc(C)cc2C)n1` the “activity, negative = active” value was 3.02%. In the case of `CCOc1ccc(N2CC(c3nc4ccccc4n3CCOc3ccc(OC)cc3)CC2=O)cc1` (stereo not given), the “activity, negative = active” value is reported as 2.96%. With `Cn1c(COc2ccccc2C(C)(C)C)nc2ccccc21` the “activity, negative = active” value was -7.42%. For `COc1ccc(NC(=O)c2sc3nc(-c4cc5cccc(OC)c5oc4=O)[nH]c(=O)c3c2C)cc1`, the “activity, negative = active” value was 6.98%. For `Cc1oc2ncnc(N3CCCCC3)c2c1C(=O)N1CCN(c2cccc(Cl)c2)CC1`, the “activity, negative = active” value was 1.49%. In the case of `COc1cccc(CNC(=O)C2CCC(CNS(=O)(=O)c3cccs3)CC2)c1` (stereo not given), the “activity, negative = active” value is reported as 3.35%. For `CCCCNC(=O)C1CCCN(c2nnc(C)c3c(C)n(-c4ccc(Cl)cc4)nc23)C1` (stereo not given), the “activity, negative = active” value was 0.0194%. In the case of `O=C1CCCc2cc(S(=O)(=O)N3CCCC(C(=O)NCc4ccccc4)C3)ccc2N1` (stereo not given), the “activity, negative = active” value is reported as -3.24%. For `COc1ccc(Nc2ncc(C(=O)Nc3cc(C)ccc3OC)c3ccccc23)cc1`, the “activity, negative = active” value was -10.3%. For `CCOc1ccccc1C(=O)NCc1ccc2c(c1)CCN2C(=O)c1ccc(F)cc1`, the “activity, negative = active” value was -7.05%. For `CC(=O)N1CCCc2cc(S(=O)(=O)N3CCC(C(=O)NCc4ccc(F)cc4)CC3)ccc21`, the “activity, negative = active” value was -3.28%. In the case of `CC(C)c1ccc(NC(=O)c2cc(S(=O)(=O)N3CCc4ccccc4C3)ccc2F)cc1`, the “activity, negative = active” value is reported as 0.749%. With `Cc1ccc(C)c(Oc2c(C(F)(F)F)oc3c(CN4CCN(C)CC4)c(O)ccc3c2=O)c1` the “activity, negative = active” value was -3.95%. In the case of `Cc1ccc2nc(/C(C#N)=C/c3ccccc3F)[nH]c2c1`, the “activity, negative = active” value is reported as -13.6%.
Potency is read from the fitted curve at half-maximal effect.
